Lassa entry inh: blocks Lassa virus binding to or entry into cells; Lassa virus pseudotype entry inhibition, cell reporter; Potency, µM (series often up to 37.9 µM), usual class: inhibitors; actives 1.2% (n = 300,000); AID 540256; calls by dose curve; tested in HEK293 cells; also: nearly all actives have a fitted effect of over 50% in size
FMDV antiviral: blocks foot and mouth disease virus. FMDV antiviral cell-based qHTS. actives 1.2% (n = 410,000). Potency, µM (series often up to 57.9 µM), usual class: inhibitors; calls by dose curve; tested in HEK293T cells; also: read-out not given here; nearly all actives have a fitted effect of over 45% in size
HCV inh: blocks hepatitis C virus; AID 651820; Huh7.5.1 HCVcc-Cre infection, luciferase reporter, 44 h; Potency, µM (titrated, usually from 41.8 µM), actives largely listed as inhibitors; actives 3.4% (n = 340,000); active = well fitted inhibition curve with a large enough effect; inconclusive = small, poorly fitted or top-dose-only effect, or another doubt; inactive = no such curve, though single readings can be large or run the other way
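Compounds are dispensed onto cells plated 4 h earlier at 1,000 per well, with HCVcc-Cre virus (about 0.5 moi) added next. Following 44 h of culture, luminescent signal is measured for 15 sec after 15 min with substrate at room temperature.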
VACV mCherry inh: inhibitors of vaccinia virus infection (mCherry reporter signal); Vaccinia virus mCherry reporter infection, fluorescence; Potency, µM (doses to about 36.5 µM), most hits filed as inhibitors; actives 0.63% (n = 310,000); calls by dose curve; tested in A549 cells; also: nearly all actives have a fitted effect of over 35% in size
VACV Venus inh: vaccinia inhibition (Venus reporter). Vaccinia virus Venus reporter expression, fluorescence. Potency, µM (titrated, usually from 36.5 µM), actives largely listed as inhibitors. actives 0.46% (n = 330,000); calls by dose curve; tested in A549 cells; also: nearly all actives have a fitted effect of over 30% in size
Marburg entry inh: inhibitors of Marburg virus binding or cell entry; Potency, µM (doses to about 37.8 µM), usual class: inhibitors; AID 540276; Marburg virus pseudotyped entry inhibition, cell reporter; actives 1.8% (n = 300,000); calls by dose curve; tested in HEK293 cells
Large screens that a line does not name were inactive; ! = not confirmed by another sample. The list is not random: actives were taken first. Their share in the collection is about 5.3%.

Cc1cc(-c2nnc3n2N=C(c2ccc(-c4ccccc4)cc2)CS3)n[nH]1	Lassa entry inh inconclusive, FMDV antiviral inconclusive, VACV mCherry inh 11µM, VACV Venus inh inconclusive, Marburg entry inh inconclusive
CCOC(=O)C1(Cc2ccccc2C(F)(F)F)CCN(C2CCCC2)CC1	Lassa entry inh inconclusive, Marburg entry inh 7.9µM
Cc1ccc(-n2sc3ccccc3c2=O)cc1	Lassa entry inh inconclusive, HCV inh inconclusive, Marburg entry inh 3.2µM
COc1ccc(C2=NS(=O)(=O)N(C)C(C(=O)Nc3ccc(C(C)=O)cc3)=C2)cc1OC	Lassa entry inh inconclusive, FMDV antiviral inconclusive, HCV inh 11µM, Marburg entry inh inconclusive
COc1ccc2sc(N(CCCN(C)C)C(=O)c3ccc(S(=O)(=O)N4CCc5ccccc5C4)cc3)nc2c1	Lassa entry inh 3.5µM, FMDV antiviral 25µM, HCV inh inconclusive, VACV mCherry inh inconclusive, VACV Venus inh 11µM, Marburg entry inh inconclusive
C/C(Cn1nnc([N+](=O)[O-])n1)=N\NC(=O)c1ccccc1	HCV inh inconclusive, VACV mCherry inh inconclusive, VACV Venus inh 12.6µM, Marburg entry inh inconclusive (no result: FMDV antiviral)
CC(=O)c1cccc(NC(=O)CSc2ccc(-c3ccco3)nn2)c1	FMDV antiviral inconclusive, HCV inh inconclusive
COc1cccc(C(=O)C2CCCN(C/C=C/c3ccccc3OC)C2)c1 (centres undefined)	Marburg entry inh inconclusive
CC(=O)Nc1sc2c(c1-c1nc3ccccc3s1)CCN(C(C)C)C2	HCV inh 8.9µM, VACV mCherry inh 13µM, VACV Venus inh 10µM (no result: Lassa entry inh, Marburg entry inh)
COc1ccc(C(=O)C2CCCN(Cc3ccc4nonc4c3)C2)cc1F (centres undefined)	Lassa entry inh inconclusive
CC1(C)C(=O)C=C[C@@]2(C)C1=C(O)C(=O)[C@@]1(C)C2CC[C@@]2(C)C(c3ccoc3)C[C@H]3O[C@@]321 (some centres undefined)	FMDV antiviral 10µM, VACV mCherry inh inconclusive, VACV Venus inh inconclusive (no result: Lassa entry inh, HCV inh, Marburg entry inh)
COc1ccc(C(=O)O/N=C(\N)c2ccccc2Cl)cc1OC	Lassa entry inh 4.5µM, HCV inh 10µM, Marburg entry inh 11µM
COc1ccccc1NC(=O)Cc1noc(CSc2cc(C)c3ccccc3n2)n1	HCV inh 11µM (no result: VACV mCherry inh, VACV Venus inh)
CCOC(=O)C(CC)Sc1ncnc2c1c(-c1ccccc1)cn2-c1ccc(OC)cc1 (centres undefined)	Marburg entry inh inconclusive (no result: HCV inh)
COC(=O)c1ccccc1NC(=O)[C@@H]1CCC(=O)N1C1OC(=O)c2c1ccc(OC)c2OC (some centres undefined)	none (no result: Lassa entry inh, Marburg entry inh)
COc1ccc(/C(N)=N/OC(=O)c2ccc(OC)c([N+](=O)[O-])c2)cc1OC	Lassa entry inh inconclusive, HCV inh 35µM, Marburg entry inh inconclusive
CCCCc1nc2c(c3c1C[C@H](C)OC3)CN(C(=O)C1CCCCC1)CC2	none (no result: Lassa entry inh, FMDV antiviral, HCV inh, VACV mCherry inh, VACV Venus inh)
C(=C\c1ccnc2ccccc12)/c1ccc2c(c1)OCO2	none (no result: Lassa entry inh, FMDV antiviral, HCV inh, Marburg entry inh)
O=c1cc(-c2ccc(O)cc2)oc2ccc3ccccc3c12	FMDV antiviral 5.6µM, HCV inh 13µM (no result: Lassa entry inh, VACV mCherry inh, VACV Venus inh, Marburg entry inh)
O=C(CCC(=O)Nc1ccc(Br)cc1)N/N=C/c1ccccc1O	Lassa entry inh inconclusive, HCV inh inconclusive, VACV mCherry inh 5.6µM, VACV Venus inh inconclusive, Marburg entry inh inconclusive
CCc1cccc(C)c1NC(=O)Cn1c(=O)cc(C)c2c(C)nn(-c3cccc(F)c3)c21	none (no result: HCV inh, Marburg entry inh)
COCCn1c(C)cc(C(=O)CSc2nc3ccccc3s2)c1C	Lassa entry inh inconclusive, FMDV antiviral 15.8µM, HCV inh 10µM, VACV mCherry inh inconclusive, Marburg entry inh inconclusive
Cc1cc(-n2c(C)cc(C(=O)CCl)c2C)no1	Lassa entry inh inconclusive, FMDV antiviral 22µM, HCV inh inconclusive, VACV Venus inh inconclusive, Marburg entry inh 2.8µM
COc1ccccc1NC(=O)c1cnc(SCC(=O)N2CCCc3ccccc32)n(C)c1=O	none (no result: HCV inh, Marburg entry inh)
CCOC(=O)c1sc2nc(N3CCCC3)c3c(c2c1N)CC(C)(C)OC3	HCV inh inconclusive (no result: VACV mCherry inh, VACV Venus inh)
CCOC(=O)c1c(C)oc2nc(C)nc(N3CCN(c4ccccc4)CC3)c12	FMDV antiviral 28µM (no result: HCV inh, Marburg entry inh)
Cc1ccc(S(=O)(=O)N2CCOCC2)cc1C(=O)OCC(=O)Nc1ccc2c(c1)OCO2	none
CCC(=NCc1ccc(F)cc1)c1c(O)n(C)c(=O)n(C)c1=O	FMDV antiviral 40µM, HCV inh 10µM, Marburg entry inh inconclusive (no result: VACV mCherry inh, VACV Venus inh)
CC(C)C(=O)Nc1cccc(C(=O)Nc2cc([N+](=O)[O-])ccc2Cl)c1	HCV inh inconclusive (no result: Lassa entry inh, VACV mCherry inh, VACV Venus inh, Marburg entry inh)
CCc1ccc(-c2cn3nc(C)c(C)nc3n2)cc1	Lassa entry inh inconclusive, Marburg entry inh 2.1µM (no result: VACV mCherry inh, VACV Venus inh)
O=C1O[C@H](Nc2ccc(Br)cn2)c2ccccc21	none (no result: Lassa entry inh, FMDV antiviral, HCV inh, VACV mCherry inh, VACV Venus inh)
O=C(CSCC(=O)NN=Cc1ccccc1O)NN=Cc1ccccc1O	Lassa entry inh inconclusive, HCV inh inconclusive, VACV mCherry inh inconclusive, VACV Venus inh inconclusive, Marburg entry inh inconclusive
O=C(NCc1ccccc1CN1CCCC1)c1cc2cc(Cl)ccc2o1	HCV inh 10µM (no result: Lassa entry inh, VACV mCherry inh, VACV Venus inh, Marburg entry inh)
CCOC(=O)C1CCCN(C(=O)CCc2nc3sc4c(c3c(=O)[nH]2)CCCC4)C1 (centres undefined)	none (no result: Lassa entry inh, VACV mCherry inh, VACV Venus inh, Marburg entry inh)
CC(=O)c1cccc(NC(=O)CSc2ccc(-c3ccc4c(c3)OCO4)nn2)c1	HCV inh 11µM
CCn1cc2nc(SCc3ccccc3F)n(Cc3ccc(C)cc3)c(=O)c2n1	Lassa entry inh inconclusive (no result: HCV inh, Marburg entry inh)
COc1ccc(NC(=O)c2cccc(S(=O)(=O)N3CCCCCC3)c2)cc1	HCV inh inconclusive
Cc1ccccc1NC(=O)Cn1nnc(C(=O)NCc2ccco2)c1N	VACV mCherry inh inconclusive, VACV Venus inh 4µM, Marburg entry inh inconclusive
Cc1nnsc1C(=O)NCC1Cc2cccc(-c3ncccn3)c2O1 (centres undefined)	none (no result: Lassa entry inh, HCV inh, Marburg entry inh)
CCOc1ccccc1NC(=O)Cn1nnc(C(=O)NCc2ccco2)c1N	VACV mCherry inh inconclusive, VACV Venus inh inconclusive, Marburg entry inh inconclusive

Source: PubChem BioAssay
